# SMN2 splice enh – qHTS Assay for Enhancers of SMN2 Splice Variant Expression. HEK293 SMN2-luciferase splicing reporter, luminescence, 30-36 h. Potency, µM (top dose mostly 46.1 µM), usual class: activators. 210,000 compounds, 2.8% hits. AID 1458, 2008; also: nearly all actives have a fitted effect of over 55% in size
#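 qHTS luciferase splicing reporter: luminescence rises when SMN2 exon 7 is included in transfected HEK293 cells. Compound exposure lasted 30-36 h at 37C, with 4.5 mM final sodium butyrate as control, followed by a ONE-Glo read.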
# Luc counter – Counterscreen for Luciferase (Kinase-Glo TM) Inhibition. AID 1379, 2008. 200,000 compounds, 0.28% hits. Potency, µM (series often up to 38.3 µM), most hits filed as inhibitors. Kinase-Glo luciferase, ATP luminescence, 8 min; also: nearly all actives have a fitted effect of over 60% in size
#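 Compound is pinned into ATP-containing buffer (10 uM ATP, imidazole pH 7.2, 7 mM MgCl2). Kinase-Glo luciferase reagent is then added. Light output is recorded following an 8-min room-temperature incubation.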
# Rab9 promoter act – qHTS Assay for Rab9 Promoter Activators; Potency, µM (titrated, usually from 9.22 µM), hits mostly activators; Huh7 Rab9 promoter-luciferase reporter, luminescence, 24 h; AID 485297, 2010; 320,000 compounds, 2.8% hits; also: nearly all actives have a fitted effect of over 60% in size
#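 Huh7 cells stably carrying Rab9 promoter–luciferase reporter, plated 1500 cells/well, compound added after 2 h and incubated 24 h at 37 °C; luciferase luminescence then read after 10 min with detection reagent.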
# ELG1 genotoxic – qHTS screen for small molecules that induce genotoxicity in human embryonic kidney (HEK293T) cells expressing luciferase-tagged ELG1; HEK293T ELG1-luciferase reporter, luminescence, 16 h; Potency, µM (doses to about 46 µM), actives largely listed as activators; 330,000 compounds, 1.3% hits; also: nearly all actives have a fitted effect of over 60% in size
#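 Cells (2,000/well) expressing the ELG1-luciferase fusion are dosed by pin tool and kept 16 hr at 37 °C, 5% CO2. Signal comes from ONE-Glo luciferase reagent after 30 min at room temperature.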
# FLuc modulator – qHTS profiling assay for firefly luciferase inhibitor/activator using purifed enzyme and Km concentrations of substrates (counterscreen for miR-21 project); Luciferin 4-monooxygenase (Photinus pyralis), P08659; purified FLuc, Km substrates, luminescence inhibition; Potency, µM (series often up to 57.5 µM), usual class: inhibitors; 360,000 compounds, 6.9% hits; AID 588342, 2011; also: nearly all actives have a fitted effect of over 55% in size
# Target sequence (P08659 whole entry, looked up): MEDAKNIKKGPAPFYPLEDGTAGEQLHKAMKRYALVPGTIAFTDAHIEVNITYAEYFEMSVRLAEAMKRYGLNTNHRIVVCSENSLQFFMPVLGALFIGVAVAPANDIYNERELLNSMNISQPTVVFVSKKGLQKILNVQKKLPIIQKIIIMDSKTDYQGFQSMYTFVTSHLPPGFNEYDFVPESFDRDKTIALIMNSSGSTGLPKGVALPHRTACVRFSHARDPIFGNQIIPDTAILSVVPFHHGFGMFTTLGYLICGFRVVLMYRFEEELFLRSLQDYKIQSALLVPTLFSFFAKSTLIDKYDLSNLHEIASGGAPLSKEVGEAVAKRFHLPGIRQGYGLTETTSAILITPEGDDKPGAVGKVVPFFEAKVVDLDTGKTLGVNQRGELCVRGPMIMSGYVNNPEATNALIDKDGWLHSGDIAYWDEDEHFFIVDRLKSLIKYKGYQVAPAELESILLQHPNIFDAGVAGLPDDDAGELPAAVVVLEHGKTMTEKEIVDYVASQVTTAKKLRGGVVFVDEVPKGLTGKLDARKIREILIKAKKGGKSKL
#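 Purified P. pyralis luciferase, 10 nM final, with Km-level 10 uM D-luciferin and 10 uM ATP in 50 mM Tris acetate pH 7.5, 10 mM Mg acetate, 0.01% Tween-20, 0.05% BSA; 6-point qHTS titration about 60 µM downward; luminescence read.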
# NPC1 prom act – qHTS Assay for NPC1 Promoter Activators; Huh7 NPC1 promoter luciferase reporter, 24 h; Potency, µM (highest dose often 9.22 µM), usual class: activators; 320,000 compounds, 2.4% hits; AID 485313, 2010; also: nearly all actives have a fitted effect of over 60% in size
#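 Readout is luciferase luminescence, reflecting NPC1 promoter activation in stably transfected Huh7 cells after 24 h compound exposure at 37 °C in reduced-serum medium with 10% FBS.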
# Hits are given with their value; 0 = inactive; ? = inconclusive; - = no result given; [ ] = dose if it differs, or a comment. The list is not random: actives were taken first. Their share in the collection is about 7.5%. Calls follow the shape of the dose curve; as a rule, active = well fitted curve in the direction sought with a large enough effect; inconclusive = small, poorly fitted or top-dose-only effect, or another doubt; inactive = no such curve, though single readings can be large; an effect the other way counts as inactive or inconclusive.
SMILES,SMN2 splice enh,Luc counter,Rab9 promoter act,ELG1 genotoxic,FLuc modulator,NPC1 prom act
CCCC(O)c1nc2ccccc2n1CCCOc1ccc(Cl)cc1 (stereo unspecified),-,-,-,-,0,-
COc1ccccc1/C=N/Nc1cc(C)nc(N2CCOCC2)n1,-,-,0,0,13µM,0
CN(C)S(=O)(=O)c1ccc(C(=O)Nc2ccccc2C(=O)NCCCN2CCOCC2)cc1,-,-,0,0,0,0
C/C(=N/NC(=O)c1cccs1)c1ccco1,?,0,?,?,16.9µM,0
CC(C)c1ccc(OC(=O)c2cc(-c3ccc(Cl)cc3)on2)cc1,-,-,-,-,0,-
O=C(Nc1cccc(Br)c1)c1cc(-c2ccc3c(c2)OCCO3)on1,-,-,-,-,0.67µM,-
NC(C(=O)O)C(CC(=O)O)c1ccc(Cl)cc1 (stereo unspecified),0,-,-,-,-,-
Cc1ccc2nc(-c3ccc(Br)o3)oc(=O)c2c1,0,0,0,0,2.4µM,0
O=C(Nc1ccc2oc(-c3ccncc3)nc2c1)c1ccc2c(c1)OCCO2,-,-,0,0,1.69µM,0
COC[C@H]1O[C@@H](c2c(OC)cc(OC)cc2OC)[C@H](OC)[C@@H](OC)[C@@H]1OC,0,0,-,-,-,-
C/C(=N\NC(=O)c1ccc(Br)cc1)c1cccc(NC(=O)c2cccnc2)c1,?,0,0,0,12µM,0
CCOC(=O)Cc1csc(NC(=O)/C=C/c2ccc(Cl)cc2)n1,-,-,0,0,2.39µM,0
CCCCNC(=O)CSc1nc2cc3c(cc2c(=O)n1CCC(=O)NCCc1ccc(OC)c(OC)c1)OCO3,0,0,0,0,0,0
Cc1ccc(CSc2nnc(SCC(=O)N/N=C/c3ccc(C(=O)O)cc3)s2)cc1,-,-,0,0,0.24µM,0
O=C(COC(=O)C1CCCCC1)Nc1ccc(N2CCCCC2)cc1,0,0,0,0,21.3µM,0
Cc1cccc(-c2cc(C(=O)NCCCn3ccnc3)c3ccccc3n2)c1,0,0,0,0,15µM,0
Cc1ccc2nccc(C(=O)N3CCCC(Nc4ccc(F)cc4)C3)c2c1 (stereo unspecified),-,-,0,0,0,0
O=C(CSc1nnc(SCc2ccc(Cl)cc2)s1)N/N=C/c1ccccc1C(=O)O,-,-,0,0,11µM,0
CNC(=O)c1c(NC(=O)/C=C/c2ccccc2Cl)sc2c1CCC2,-,-,-,-,9.5µM,-
COc1ccccc1-n1cnc2cc(NCc3ccccn3)ccc21,0,0,0,0,15.1µM,0
COc1ccccc1N=Cc1nc(-c2ccccc2)oc1OC(C)=O,0,0,0,0,0,0
COc1ccccc1NC(=O)CSc1ccc(-c2ccc(-n3cccn3)cc2)nn1,-,-,0,0,1.51µM,0
CCc1ccc(Nc2cc(C)nc3nc(C)nn23)cc1,0,0,0,0,0,0
CCN(C1CCCCC1)S(=O)(=O)CCNC(=O)c1ccccc1,-,-,0,0,0,0
COc1ccccc1N1C(=O)S/C(=C\c2cc(C)n(C)c2C)C1=O,14µM,0,2.5µM,?,12µM,3.5µM
SMILES,SMN2 splice enh,Luc counter,Rab9 promoter act,ELG1 genotoxic,FLuc modulator,NPC1 prom act
CC(C)(C)C(=O)N1CCN(c2ccc(NC(=O)c3ccc([N+](=O)[O-])o3)cc2)CC1,-,-,0,0,0,0
N#C/C(=N\Nc1ccc(Cl)cc1)C(N)=S,-,-,0,0,19µM,0
Cc1cc(C(=O)CSc2nnnn2C)c(C)n1CCc1ccc(F)cc1,0,0,0,0,0,0
CCOc1ccc(C(=O)Nc2ccc3[nH]ncc3c2)cc1,-,-,1.4µM,0,1.3µM,1.3µM
Cc1c(O)ccc(C(=O)COc2ccccc2F)c1O,0,0,0,?,21µM,0
Cc1ccc2c(c1)C(=O)C(=O)N2CCCOc1ccccc1C,-,0,0,0,0,0
Cc1nc(-c2ccc3c(c2)OCCCO3)cs1,-,-,1.58µM,?,7.57µM,1.78µM
CCOC(=O)C1=C(COC(=O)c2ccc([N+](=O)[O-])o2)NC(=O)NC1C (stereo unspecified),-,-,0,0,0,0
Cc1ccc2nc(-c3ccc(NC(=O)COc4ccc(Cl)c(C)c4)cc3)sc2c1,14µM,-,-,-,21µM,-
Cc1nc(C)c(-c2ccc(SCC(=O)Nc3ccc(C)c(Cl)c3)nn2)s1,-,-,0,0,?,0
COc1cc(/C=C2\SC(=S)N(NC(=O)c3ccc(O)c(OC)c3)C2=O)ccc1O,-,-,0,0,1.3µM,0
CC(OC(=O)c1cccc(S(=O)(=O)N2CCCCCC2)c1)C(=O)Nc1ccc(S(N)(=O)=O)cc1 (stereo unspecified),-,-,0,0,0,0
CC(C)C(NC(=O)c1ccccc1NC(=O)c1ccccc1)C(=O)NCCCn1ccnc1 (stereo unspecified),-,-,0,0,0,0
O=C(c1cccc(F)c1)N1CCc2ccccc21,0,0,0,0,0,0
CCn1c(O)c(/C=C2\C=Nc3ccccc32)sc1=O,22µM,0,1.4µM,6.5µM,2.7µM,?
